In PubChem BioAssay (EPA / NIEHS):
Where “and” joins values, the source holds several entries; their conditions need not be identical. Equal values may be shown once. Inconclusive results are not listed. Some compounds were tested as several samples or in several runs, with calls that do not always agree. Calls of active or inactive are those of the source. Rule for the calls, unless noted: active = hit-call score of the fitted dose curve at least 0.9, where 1 is the maximum; inactive = score below 0.9.

Legend:
[1] = APR_HepG2_CellCycleArrest_1hr: Apredica 1-hour HepG2 Assay for Cell Cycle Arrest (AID 2282666); conditions: high-content imaging, actives raise or lower the signal
Outline: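 HepG2 cells exposed for 1 h to 0.39–200 uM compound (0.5% DMSO). Fixed, Hoechst-stained nuclei imaged by ArrayScan; DNA content quantified by Cell Cycle analysis; bidirectional fit against DMSO.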

[2] = APR_HepG2_CellLoss_1hr: Apredica 1-hour HepG2 Assay for Cell Loss (AID 2282668); conditions: high-content imaging;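 note: curves fitted both ways against DMSO so gain or loss of cells counts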
Outline: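 HepG2 cells were treated for 1 h with compound at 0.39–200 uM, in duplicate, in 0.5% DMSO. After formaldehyde fixation, Hoechst 33342-stained nuclei were imaged on an ArrayScan to count cells. Data were fitted bidirectionally versus DMSO.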

[3] = APR_HepG2_MicrotubuleCSK_1hr: Apredica 1-hour HepG2 Assay for Microtubule CSK Stabilty (AID 2282669); conditions: HepG2 microtubule cytoskeleton imaging, actives raise or lower the signal
Outline: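 HepG2 cells exposed 1 h to 0.39–200 uM compound (0.5% DMSO, duplicates), then formaldehyde-fixed, permeabilized and immunostained for alpha-tubulin with Hoechst nuclei. Imaged by ArrayScan high-content analysis; bidirectional fit versus DMSO.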

[4] = APR_HepG2_NuclearSize_1hr: Apredica 1-hour HepG2 Assay for Nuclear Size (AID 2282670); conditions: high-content imaging, actives raise or lower the signal
Outline: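 HepG2 cells dosed 1 hr with 0.39–200 uM compound (0.5% DMSO), formaldehyde-fixed, Hoechst 33342-stained and imaged at 20x; nuclear diameter from nuclear stain, fitted bidirectionally against DMSO.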

[5] = APR_HepG2_P-H2AX_1hr: Apredica 1-hour HepG2 Assay for H2AX Phosphorylation (AID 2282673); conditions: high-content imaging, actives raise or lower the signal
Outline: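 HepG2 dosed 1 hr at 0.39-200 uM (0.5% DMSO final), duplicate. Fixed in 3.7% formaldehyde, Triton permeabilized, immunostained for phospho-histone H2A.x (1:200) with Hoechst 33342; ArrayScan 20x imaging, bidirectional fit vs DMSO.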

[6] = ACEA_ER_80hr: ACEA Biosciences xCELLigence Real-Time Cell Analysis on Estrogen Receptor Agonism for Proliferation (AID 2282667; active = hit-call score of the fitted dose curve at least 0.9, where 1 is the maximum); conditions: T47D proliferation, impedance (xCELLigence), 80 h
Outline: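 Real-time electrical impedance tracked growth of the human breast line T47D, with the 80 h post-dosing value used. Dosing spanned eight 1:4 steps down from a 100 uM final top concentration, run in duplicate.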

[7] = APR_HepG2_MitoticArrest_1hr: Apredica 1-hour HepG2 Assay for Mitotic Arrest (AID 2282672); conditions: high-content imaging, actives raise or lower the signal
Outline: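 HepG2 cells exposed 1 hr to compounds at 0.39–200 uM (0.5% v/v DMSO final), then fixed in 3.7% formaldehyde and immunostained for phospho-histone H3 with Hoechst 33342. Mitotic arrest scored by automated fluorescence imaging, fitted bidirectionally versus DMSO.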

[8] = APR_HepG2_MitoMass_1hr: Apredica 1-hour HepG2 Assay for Mitochondrial Mass (AID 2282674); conditions: high-content imaging, actives raise or lower the signal
Outline: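 HepG2 cells dosed 1 hr with 0.39-200 uM compound (0.5% DMSO), duplicate wells. Mitochondria stained with 250 nM MitoTracker Red CMXRos for 30 min before formaldehyde fixation, imaged at 20x by ArrayScan; bidirectional fit versus DMSO.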

[9] = APR_HepG2_CellCycleArrest_24hr: Apredica 24-hour HepG2 Assay for Cell Cycle Arrest (AID 2282905); conditions: imaging, actives raise or lower the signal;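 note: cell cycle arrest scored as ratio of 2N to 4N nuclear DNA content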
Outline: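 HepG2, 24 hr dosing, 10-pt 0.39–200 uM in duplicate, 0.5% DMSO. Fixed 3.7% formaldehyde, permeabilized 0.5% Triton X-100, Hoechst 33342 2 ug/mL. Imaged 20x; nuclear DNA content quantified; bidirectional fit vs DMSO.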

[10] = APR_HepG2_MitoMembPot_1hr: Apredica 1-hour HepG2 Assay for Mitochondrial Membrane Potential (AID 2282675); conditions: imaging, actives raise or lower the signal
Outline: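 HepG2 cells dosed 1 hour with 0.39–200 uM compound in duplicate, 0.5% DMSO final. MitoTracker Red CMXRos (250 nM, 30 min) loaded before formaldehyde fixation; fluorescence quantified by high-content imaging, bidirectional fitting versus DMSO.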

Measured: AC50

N#CSCSc1nc2ccccc2s1
inactive: [1] | [2] | [3] | [4]
active: [5] 27.5 µM

CC1(C)C(C=C(Cl)Cl)C1C(=O)OCc1cccc(Oc2ccccc2)c1 (stereo not given)
not listed: [1] | [9] | [10]
inactive: all other assays above

CCCN(CCC)C(=O)SCC
not listed: [1] | [7] | [10]
inactive: all other assays above

CCCOC(=O)c1ccc(C(=O)OCCC)nc1
inactive: [6] | [2] | [3] | [4] | [7] | [5]

C#C[C@]1(O)CC[C@H]2[C@@H]3CCC4=CC(=O)CC[C@@H]4[C@H]3CC[C@@]21CC
active: [6] 2.58 nM and 3.4 nM and 143 nM

CCCCCOC(=O)COc1cc(N2C(=O)C3=C(CCCC3)C2=O)c(F)cc1Cl
inactive: [1] | [2] | [3] | [4] | [5] | [9]

O=C(c1ccccc1)C1CCCCC1
active: [6] 9.92 µM and 6.21 µM and 50 µM

CSC(=O)c1cccc2nnsc12
inactive: [1] | [2] | [3] | [4] | [5]

CCCN(CCC)c1c([N+](=O)[O-])cc(C(F)(F)F)c(N)c1[N+](=O)[O-]
active: [5] 109 µM
inactive: [6] | [2] | [3] | [4]

COCCO
inactive: [6] | [2] | [3] | [4] | [5]

O=C(Nc1ccc([N+](=O)[O-])cc1Cl)c1cc(Cl)ccc1O
not listed: [8] | [9] | [10]
inactive: all other assays above

CCCCOC(=O)[C@@H](C)Oc1ccc(Oc2ccc(C(F)(F)F)cn2)cc1
active: [6] 13.7 µM
not listed: [1] | [7]
inactive: all other assays above

c1ccc(Nc2ccccc2)cc1
inactive: [1] | [2] | [3] | [4] | [5] | [8]

CC(=O)S[C@@H]1CC2=CC(=O)CC[C@]2(C)[C@H]2CC[C@@]3(C)[C@@H](CC[C@@]34CCC(=O)O4)[C@H]12
active: [6] 10.7 µM and 174 nM | [9] 37.4 µM
inactive: [6]

CCOC(=O)[C@H](C)Oc1ccc(Oc2nc3ccc(Cl)cc3o2)cc1
inactive: [1] | [2] | [3] | [4] | [5]

CC(C)CCCCCCc1ccc(O)cc1
active: [6] 320 nM [middle of 4 runs]

CCOC(=O)C(C)Oc1ccc(Oc2nc3ccc(Cl)cc3o2)cc1 (stereo not given)
inactive: [1] | [2] | [3] | [4] | [5] | [10]

OB(O)O
not listed: [1] | [9] | [10]
inactive: all other assays above

CCOC(=O)NCCOc1ccc(Oc2ccccc2)cc1
inactive: [6] | [2] | [3] | [4] | [7] | [5]

CCN(CC)C(=O)c1cccc(C)c1
inactive: [6] | [2] | [3] | [4] | [5]

CCCCC(CC)CN1C(=O)C2C3C=CC(C3)C2C1=O (stereo not given)
inactive: [6] | [2] | [3] | [4] | [5]

CCCCN(CCC(=O)OCC)C(C)=O
inactive: [6]

CCCCN(CCCC)C(=S)S
active: [6] 89.4 µM

COC(=O)CSc1cc(N=c2sc(=O)n3n2CCCC3)c(F)cc1Cl
inactive: [1] | [2] | [3] | [4] | [5]

COC(=O)c1ccccc1C(=O)O
not listed: [1] | [9] | [10]
inactive: all other assays above

Cc1nn(C)c(Oc2ccccc2)c1C=NOCc1ccc(C(=O)OC(C)(C)C)cc1
active: [6] 0.00439 µM
inactive: [2] | [3] | [4] | [5]

O=C(O)C1(C(=O)Nc2ccc(Cl)cc2Cl)CC1
inactive: [1] | [2] | [3] | [4] | [5]

O=C(O)c1ccccc1
inactive: [6]

CCOC(=O)c1ccc(O)cc1
active: [6] 11.4 µM [middle of 4 runs]

COc1c(Cl)ccc(Cl)c1C(=O)O
inactive: [6] | [2] | [3] | [4] | [5]

S=C([S-])NCCNC(=S)[S-].[Mn+2]
inactive: [2] | [3] | [4] | [5]

CCN(Cc1c(F)cccc1Cl)c1c([N+](=O)[O-])cc(C(F)(F)F)cc1[N+](=O)[O-]
active: [6] 2.12 µM
not listed: [1] | [7] | [8]
inactive: all other assays above

C[C@]12C[C@H](O)[C@H]3[C@@H](CCC4=CC(=O)CC[C@@]43C)[C@@H]1CC[C@@H]2C(=O)CO
active: [6] 32.8 nM and 26.6 nM and 102 nM | [9] 114 µM

CCOC(=O)COc1cc(-n2ncc(C(F)(F)F)c(C)c2=O)c(F)cc1Cl
inactive: [2] | [3] | [4] | [5] | [9]

O=C(c1ccc(O)cc1O)c1ccc(O)cc1O
active: [6] 756 nM and 805 nM and 548 nM
inactive: [9]

CCC(O)=C1C(=O)CC(C(=O)O)CC1=O (stereo not given)
inactive: [2] | [3] | [4] | [5]

COC(=O)c1ccc(CNS(C)(=O)=O)cc1S(=O)(=O)NC(=O)Nc1nc(OC)cc(OC)n1
inactive: [2] | [3] | [4] | [5] | [10] | [9]

c1ccc2[nH]c(-c3cscn3)nc2c1
inactive: [2] | [3] | [4] | [5]

CCNc1nc(N)nc(Cl)n1
inactive: [2] | [3] | [4] | [5]

S=C(S)NCCNC(=S)S.[Mn+2].[S-]C([S-])=NCCN=C([S-])[S-].[Zn+2]
inactive: [2] | [3] | [4] | [7] | [5]

CCCOC(=O)NCCCN(C)C
inactive: [2] | [3] | [4] | [5]

C[C@]12CC[C@@H]3c4ccc(O)cc4C[C@@H](CCCCCCCCCS(=O)CCCC(F)(F)C(F)(F)F)[C@H]3[C@@H]1CC[C@@H]2O (stereo not given in full)
active: [6] 6.15 µM and 9.53 µM
inactive: [9]

CCC(C)OC(=O)N1CCCCC1CCO (stereo not given)
inactive: [2] | [3] | [4] | [5] | [9]

Oc1ccc(C(c2ccc(O)cc2)C(Cl)(Cl)Cl)cc1
active: [10] 87 µM
not listed: [1] | [6] | [7]
inactive: all other assays above

CCCCOC(=O)C(C)Oc1ccc(Oc2ccc(C(F)(F)F)cn2)cc1 (stereo not given)
active: [6] 0.0178 µM
inactive: [2] | [3] | [4] | [5] | [9]

CCSC(=O)N(CC(C)C)CC(C)C
not listed: [1] | [7] | [8]
inactive: all other assays above

COC(=O)c1ccccc1S(=O)(=O)NC(=O)Nc1nc(OC(F)F)cc(OC(F)F)n1
inactive: [2] | [3] | [4] | [5] | [9]

CCCCCCC(C)OC(=O)COc1nc(F)c(Cl)c(N)c1Cl (stereo not given)
inactive: [3] | [4] | [9]
active: [2] 113 µM | [5] 100 µM

COC(=O)c1cccc(C)c1S(=O)(=O)NC(=O)Nc1nc(OCC(F)(F)F)nc(N(C)C)n1
inactive: [2] | [3] | [4] | [5]

CCCCC(CC)COC(=O)c1ccccc1C(=O)O (stereo not given)
not listed: [1] | [6] | [10]
inactive: all other assays above

COc1nc(C)nc(NC(=O)NS(=O)(=O)c2ccccc2OCCCl)n1
inactive: [2] | [3] | [4] | [5] | [9]

CC(C)(c1ccc(O)cc1)c1ccc(O)cc1
inactive: [2] | [3] | [4] | [5]

COC(=O)c1c(Cl)nn(C)c1S(=O)(=O)NC(=O)Nc1nc(OC)cc(OC)n1
inactive: [2] | [3] | [4] | [5]

CN(C)C(=O)Nc1ccc(Cl)c(Cl)c1
inactive: [2] | [3] | [4] | [7] | [5]

C=CCOC(Cn1ccnc1)c1ccc(Cl)cc1Cl (stereo not given)
inactive: [2] | [3] | [4] | [5] | [8] | [10]

N[C@@H](Cc1cc(I)c(Oc2ccc(O)c(I)c2)c(I)c1)C(=O)O
active: [6] 40 µM and 25 µM
inactive: [9]

CCOC(=O)C(C)Oc1ccc(Oc2cnc3cc(Cl)ccc3n2)cc1 (stereo not given)
inactive: [6] | [2] | [3] | [4] | [5] | [10]

CC(C)(C)[C@@H](O)[C@@H](Cc1ccc(Cl)cc1)n1cncn1
inactive: [2] | [3] | [4] | [5]

CCCCOCCOCCOCc1cc2c(cc1CCC)OCO2
inactive: [2] | [3] | [4] | [5]

C#CCOC(=O)[C@@H](C)Oc1ccc(Oc2ncc(Cl)cc2F)cc1
not listed: [1] | [7] | [8]
inactive: all other assays above

COC(=O)c1ccc(I)cc1S(=O)(=O)NC(=O)Nc1nc(C)nc(OC)n1
inactive: [2] | [3] | [4] | [5] | [9]
